Measured values published in PubChem BioAssay (NCI).
Compounds without any hit were thinned out: in the full panel of roughly 79,000, 15% have a hit. Active and inactive are the calls of the source. Rule as the data show it: active = growth inhibition above about 70%; inactive = the rest.

Tests used:
[1] = NCI Yeast Anticancer Drug Screen. Data for the rad52 strain (AID 147);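 also: 0% = growth of vehicle-treated control cultures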; settings: S. cerevisiae rad52 mutant growth inhibition, stronger effect = higher value
In short: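 Genetically altered yeast (DNA damage repair defect) treated with compound; inhibition calculated relative to vehicle.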

[2] = NCI Yeast Anticancer Drug Screen. Data for the wt1 strain (AID 149);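 also: 0% = growth of vehicle-treated wt1 cultures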; settings: S. cerevisiae wt1 strain (SPY 50644) growth inhibition, stronger effect = higher value
In short: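 Vehicle-normalised growth inhibition; strain wt1; compound exposure.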

[3] = NCI Yeast Anticancer Drug Screen. Data for the rad50EPP+ strain (AID 151);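 also: 0% = growth of vehicle-treated control cultures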; settings: S. cerevisiae rad50 mutant strain, stronger effect = higher value
In short: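 Strain rad50EPP+; compound exposure; % growth inhibition vs vehicle.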

[4] = NCI Yeast Anticancer Drug Screen. Data for the mgt1 strain (AID 153); settings: S. cerevisiae mgt1 mutant growth inhibition, stronger effect = higher value
In short: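 Read-out: yeast growth inhibition vs vehicle control. Strain mgt1, drawn from a panel altered in DNA damage repair or cell cycle control.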

[5] = NCI Yeast Anticancer Drug Screen. Data for the rad50 strain (AID 155);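 also: 0% = growth of vehicle-only cultures of the same strain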; settings: S. cerevisiae rad50 strain growth inhibition, stronger effect = higher value
In short: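 A DNA repair-deficient yeast mutant serves as the test organism; compound-induced growth inhibition is calculated against vehicle-treated cells.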

[6] = NCI Yeast Anticancer Drug Screen. Data for the mec2-1 strain (AID 157); settings: S. cerevisiae mec2-1 strain, stronger effect = higher value
In short: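 Cells of the genetically defined mec2-1 yeast strain are incubated with test compound. Inhibition of growth is calculated against vehicle-treated controls.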

[7] = NCI Yeast Anticancer Drug Screen. Data for the rad14 strain (AID 159);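 also: 0% = growth of vehicle-treated control cultures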; settings: S. cerevisiae rad14 strain growth inhibition, stronger effect = higher value
In short: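 Vehicle-treated cultures served as the baseline for growth inhibition of a DNA repair-mutant yeast strain exposed to each compound.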

[8] = NCI Yeast Anticancer Drug Screen. Data for the sgs1 mgt1 strain (AID 161);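 also: 0% = growth of cultures given vehicle only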; settings: S. cerevisiae sgs1 mgt1 strain, stronger effect = higher value
In short: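 Genetically altered yeast, compound exposure, growth inhibition relative to vehicle.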

[9] = NCI Yeast Anticancer Drug Screen. Data for the CLN2oe strain (AID 163);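 also: 0% = growth of vehicle-only control cultures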; settings: S. cerevisiae CLN2oe strain, stronger effect = higher value
In short: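 Strain altered in cell-cycle control, incubated with compound; growth compared to solvent-treated controls.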

[10] = NCI Yeast Anticancer Drug Screen. Data for the cln2 rad14 strain (AID 165);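 also: 0% = growth equal to vehicle treated cultures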; settings: S. cerevisiae cln2 rad14 strain, stronger effect = higher value
In short: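 The screen exposed genetically defined yeast (cln2 rad14) to test compounds and scored growth inhibition relative to vehicle-treated controls.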

[11] = NCI Yeast Anticancer Drug Screen. Data for the bub3 strain (AID 167); settings: S. cerevisiae bub3 mutant strain, stronger effect = higher value
In short: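 Inhibition values come from growth of compound-treated mutant yeast normalised to vehicle-treated controls.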

[12] = NCI Yeast Anticancer Drug Screen. Data for the wt2 strain (AID 169);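 also: 0% = growth of vehicle-treated yeast cultures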; settings: S. cerevisiae wt2 strain growth inhibition, stronger effect = higher value
In short: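 Steps: yeast strain treated with compound; growth recorded; inhibition calculated relative to cultures given vehicle alone.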

[13] = NCI Yeast Anticancer Drug Screen. Data for the mlh1 strain (AID 171);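 also: 0% = growth of vehicle-treated control cultures of the same strain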; settings: S. cerevisiae mlh1 strain growth inhibition, stronger effect = higher value
In short: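 Yeast screen: mutant strain plus compound, growth scored against vehicle control wells.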

[14] = NCI Yeast Anticancer Drug Screen. Data for the sgs1 strain (AID 173);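 also: 0% = growth of vehicle-only control cultures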; settings: S. cerevisiae sgs1 mutant, stronger effect = higher value
In short: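 Inhibition of yeast growth served as the measure. The mutant strain was treated with each compound, and growth was normalised to cultures receiving vehicle alone.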

[15] = NCI Yeast Anticancer Drug Screen. Data for the mlh1 rad18 strain (AID 175); settings: S. cerevisiae mlh1 rad18 strain growth inhibition, stronger effect = higher value
In short: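 Compound-treated yeast growth, normalised to vehicle controls. Strain bears defined DNA repair mutations.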

[16] = NCI Yeast Anticancer Drug Screen. Data for the rad18 strain (AID 177); settings: S. cerevisiae rad18 mutant growth inhibition, stronger effect = higher value
In short: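 Inhibition values reflect reduced yeast growth compared with vehicle-treated controls, using a strain engineered with a DNA damage repair defect.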

[17] = at 5.0 µM (retest, dose inferred, filed as 0.5)
[18] = at 50.0 µM (retest, dose inferred, filed as 5.0)

Measured: growth inhibition

CCC(C)(c1ccc(O)c(C)c1)c1ccc(O)c(C)c1
active: [1]; at 33.0 µM 98% | [1]; at 100.0 µM 98% | [2]; at 33.0 µM 98% | [2]; at 100.0 µM 99% | [4]; at 33.0 µM 97% | [4]; at 100.0 µM 99% | [5]; at 33.0 µM 97% | [5]; [18] 87% | [5]; at 50.0 µM 92% | [5]; at 100.0 µM 97% | [6]; at 33.0 µM 98% | [6]; [18] 90% | [6]; at 50.0 µM 93.3% | [6]; at 100.0 µM 98% | [7]; at 33.0 µM 98% | [7]; at 100.0 µM 98% | [8]; [18] 98% | [8]; at 50.0 µM 93.8% | [9]; at 33.0 µM 97% | [9]; at 100.0 µM 98% | [10]; [17] 81% | [10]; [18] 100% | [10]; at 50.0 µM 92.7% | [11]; at 33.0 µM 97% | [11]; [18] 99% | [11]; at 50.0 µM 92.2% | [11]; at 100.0 µM 98% | [12]; at 33.0 µM 98% | [12]; at 100.0 µM 99% | [13]; at 33.0 µM 91% | [13]; at 100.0 µM 98% | [14]; at 33.0 µM 97% | [14]; at 100.0 µM 98% | [15]; [18] 91% | [15]; at 50.0 µM 92.2% | [16]; at 33.0 µM 97% | [16]; at 100.0 µM 98%
inactive: [1]; at 1.2 µM -36% | [1]; at 3.7 µM -19% | [1]; at 11.0 µM 42% | [2]; at 1.2 µM -17% | [2]; at 3.7 µM -23% | [2]; at 11.0 µM 29% | [3]; at 1.2 µM -31% | [3]; at 3.7 µM -38% | [3]; at 11.0 µM -43% | [3]; at 33.0 µM -41% | [3]; at 100.0 µM 12% | [4]; at 1.2 µM -49% | [4]; at 3.7 µM -39% | [4]; at 11.0 µM 14% | [5]; at 1.2 µM -30% | [5]; at 3.7 µM -28% | [5]; [17] 40% | [5]; at 11.0 µM 52% | [6]; at 1.2 µM -66% | [6]; at 3.7 µM -45% | [6]; [17] 42% | [6]; at 11.0 µM 43% | [7]; at 1.2 µM -38% | [7]; at 3.7 µM -43% | [7]; at 11.0 µM 15% | [8]; [17] -3% | [9]; at 1.2 µM -36% | [9]; at 3.7 µM -28% | [9]; at 11.0 µM 45% | [11]; at 1.2 µM -27% | [11]; at 3.7 µM -13% | [11]; [17] 13% | [11]; at 11.0 µM 47% | [12]; at 1.2 µM -33% | [12]; at 3.7 µM -31% | [12]; at 11.0 µM 45% | [13]; at 1.2 µM -45% | [13]; at 3.7 µM -43% | [13]; at 11.0 µM 42% | [14]; at 1.2 µM -32% | [14]; at 3.7 µM -25% | [14]; at 11.0 µM 39% | [15]; [17] 30% | [16]; at 1.2 µM -55% | [16]; at 3.7 µM -38% | [16]; at 11.0 µM 30%

CC1CCC2(C(=O)O)CCC3(C)C(=CCC4C5(C)CC(O)C(O)C(C)(CO)C5C(O)CC43C)C2C1C (stereo unspecified)
inactive: [1]; at 1.2 µM -23% | [1]; at 3.7 µM -25% | [1]; at 11.0 µM -28% | [1]; at 33.0 µM -15% | [2]; at 1.2 µM -17% | [2]; at 3.7 µM -20% | [2]; at 11.0 µM -17% | [2]; at 33.0 µM -3% | [3]; at 1.2 µM 0% | [3]; at 3.7 µM -7% | [3]; at 11.0 µM -2% | [3]; at 33.0 µM 3% | [3]; at 100.0 µM 33% | [4]; at 1.2 µM -34% | [4]; at 3.7 µM -34% | [4]; at 11.0 µM -32% | [4]; at 33.0 µM -36% | [4]; at 100.0 µM 47% | [5]; at 1.2 µM 13% | [5]; at 3.7 µM -20% | [5]; [17] 54% | [5]; at 11.0 µM -20% | [5]; at 33.0 µM -28% | [5]; at 100.0 µM 63% | [6]; at 1.2 µM -15% | [6]; at 3.7 µM -6% | [6]; [17] -1% | [6]; at 11.0 µM -17% | [6]; at 33.0 µM -15% | [7]; at 1.2 µM -13% | [7]; at 3.7 µM -13% | [7]; at 11.0 µM -4% | [7]; at 33.0 µM 6% | [8]; [17] 16% | [9]; at 1.2 µM -6% | [9]; at 3.7 µM -4% | [9]; at 11.0 µM 3% | [9]; at 33.0 µM 7% | [10]; [17] 20% | [10]; at 50.0 µM 39.1% | [11]; at 1.2 µM -5% | [11]; at 3.7 µM -2% | [11]; [17] 16% | [11]; at 11.0 µM -1% | [11]; at 33.0 µM 13% | [12]; at 1.2 µM -2% | [12]; at 3.7 µM -2% | [12]; at 11.0 µM -1% | [12]; at 33.0 µM 21% | [13]; at 1.2 µM -29% | [13]; at 3.7 µM -8% | [13]; at 11.0 µM -20% | [13]; at 33.0 µM -2% | [14]; at 1.2 µM -4% | [14]; at 3.7 µM 9% | [14]; at 11.0 µM -10% | [14]; at 33.0 µM -17% | [15]; [17] 41% | [15]; at 50.0 µM 58.7% | [16]; at 1.2 µM -43% | [16]; at 3.7 µM -47% | [16]; at 11.0 µM -42% | [16]; at 33.0 µM -61%
active: [1]; at 100.0 µM 81% | [2]; at 100.0 µM 80% | [5]; [18] 88% | [5]; at 50.0 µM 76.9% | [6]; [18] 90% | [6]; at 50.0 µM 82.3% | [6]; at 100.0 µM 75% | [7]; at 100.0 µM 85% | [8]; [18] 70% | [8]; at 50.0 µM 78.7% | [9]; at 100.0 µM 78% | [10]; [18] 77% | [11]; [18] 93% | [11]; at 50.0 µM 88.9% | [11]; at 100.0 µM 95% | [12]; at 100.0 µM 96% | [13]; at 100.0 µM 95% | [14]; at 100.0 µM 95% | [15]; [18] 78% | [16]; at 100.0 µM 87%
